# Test results: the supplement of paper PMC10849652
# Targets with a hit are over-represented here; the source holds about 7,900 in all. About 0.6% of all pairs of compound and target were hits. Values without a mark were called inactive.
# Tests used:
# Assay in all cases: log2 fold change, soluble protein after heating vs DMSO (PISA); higher = thermal stabilisation; K562 cells, 10 uM, 30 min; active = over 0.2 and 3.5 SD of the protein, either way, in both replicates (recomputed)
# erlotinib = compound: C#Cc1cccc(Nc2ncnc3cc(OCCOC)c(OCCOC)cc23)c1 [erlotinib]
# Outline: (§1)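 K562 cells at 2×10^6 cells/mL were treated for 30 min with 10 μM compound, and aliquots were heated for 3 min over 48°C-58°C before pooling. Extraction used PBS with 0.5% NP-40 at 4°C, and soluble protein was the supernatant after 21,000xg for 90 min, measured by TMTpro 16plex LC-MS/MS with channel sums equalised. Thermal stability values, relative to control samples and from duplicates, are log2 fold changes.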
# [1] = compound: C/C(=N\NC(=O)C1=CC(=CC=C1)S(=O)(=O)N2CCOCC2)/C3=C(C=CC(=C3)Cl)O
# Outline: as §1
# [2] = compound: C1=CC(=C(C=C1Cl)C2=NC3=NC=CN=C3C(=N2)NC4=CC=NC=C4)F
# Outline: as §1
# [3] = compound: C1=CC(=CC=C1C2=NC3=C(N2)C=C(C=C3)C(=O)N)OC4=CC=C(C=C4)Cl
# Outline: as §1
# [4] = compound: C1=CC2=C(C=CC(=C2)/C=C\3/C(=O)NC(=NCC4=CC=CS4)S3)N=C1
# Outline: as §1
# [5] = compound: C1=CC2=NC=CN=C2C=C1/C=C/3\C(=O)NC(=O)S3
# Outline: as §1
# [6] = compound: C1=CC=C(C=C1)C2=NC(=C(N2)C3=CC=NC=C3)C4=CC(=C(C=C4)Cl)O
# Outline: as §1
# [7] = compound: C1=CC=C2C(=C1)C3=NNC4=CC=CC(=C43)C2=O
# Outline: as §1
# [8] = compound: C1CCN(C1)C(=O)NC2=CC=CC(=C2)NC3=NC=C(C(=N3)NCCC4=CN=CN4)Br
# Outline: as §1
# [9] = compound: C1CN(CCC1(CC2=CC=C(C=C2)Cl)N)C3=NC=NC4=C3C=CN4
# Outline: as §1
# Sequence of UniProt Q96AD5 (Q96AD5 whole entry, looked up): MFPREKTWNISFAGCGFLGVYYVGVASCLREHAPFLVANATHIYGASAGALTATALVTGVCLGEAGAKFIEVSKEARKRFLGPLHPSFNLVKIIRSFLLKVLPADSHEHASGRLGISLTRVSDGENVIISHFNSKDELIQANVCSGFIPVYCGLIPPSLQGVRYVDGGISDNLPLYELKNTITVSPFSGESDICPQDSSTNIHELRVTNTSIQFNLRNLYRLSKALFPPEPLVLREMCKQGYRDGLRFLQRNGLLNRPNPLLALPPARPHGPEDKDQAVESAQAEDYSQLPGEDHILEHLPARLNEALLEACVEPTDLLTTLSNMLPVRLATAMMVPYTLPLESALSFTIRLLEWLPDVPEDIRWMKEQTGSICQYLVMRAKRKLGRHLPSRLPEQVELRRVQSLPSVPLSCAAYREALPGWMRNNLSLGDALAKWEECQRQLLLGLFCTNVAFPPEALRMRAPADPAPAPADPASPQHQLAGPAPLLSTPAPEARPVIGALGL
# Sequence of UniProt Q9Y2Y1 (Q9Y2Y1 whole entry, looked up): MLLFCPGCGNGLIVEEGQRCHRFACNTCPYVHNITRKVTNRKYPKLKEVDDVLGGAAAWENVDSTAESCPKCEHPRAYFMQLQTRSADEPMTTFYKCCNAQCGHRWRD
# Sequence of UniProt Q86TP1 (Q86TP1 whole entry, looked up): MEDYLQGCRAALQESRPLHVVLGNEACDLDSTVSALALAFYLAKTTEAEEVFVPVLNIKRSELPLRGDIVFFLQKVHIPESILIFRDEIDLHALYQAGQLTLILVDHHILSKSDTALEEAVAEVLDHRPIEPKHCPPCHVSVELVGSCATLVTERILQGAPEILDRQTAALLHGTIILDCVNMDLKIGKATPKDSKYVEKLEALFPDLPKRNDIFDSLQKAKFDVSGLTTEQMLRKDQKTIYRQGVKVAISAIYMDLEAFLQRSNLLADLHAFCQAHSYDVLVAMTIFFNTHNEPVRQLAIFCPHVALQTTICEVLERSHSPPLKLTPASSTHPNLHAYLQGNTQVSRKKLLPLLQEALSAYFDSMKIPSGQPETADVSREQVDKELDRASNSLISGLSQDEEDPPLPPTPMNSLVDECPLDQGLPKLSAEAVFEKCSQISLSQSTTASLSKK
# Sequence of UniProt Q8IZL8 (Q8IZL8 whole entry, looked up): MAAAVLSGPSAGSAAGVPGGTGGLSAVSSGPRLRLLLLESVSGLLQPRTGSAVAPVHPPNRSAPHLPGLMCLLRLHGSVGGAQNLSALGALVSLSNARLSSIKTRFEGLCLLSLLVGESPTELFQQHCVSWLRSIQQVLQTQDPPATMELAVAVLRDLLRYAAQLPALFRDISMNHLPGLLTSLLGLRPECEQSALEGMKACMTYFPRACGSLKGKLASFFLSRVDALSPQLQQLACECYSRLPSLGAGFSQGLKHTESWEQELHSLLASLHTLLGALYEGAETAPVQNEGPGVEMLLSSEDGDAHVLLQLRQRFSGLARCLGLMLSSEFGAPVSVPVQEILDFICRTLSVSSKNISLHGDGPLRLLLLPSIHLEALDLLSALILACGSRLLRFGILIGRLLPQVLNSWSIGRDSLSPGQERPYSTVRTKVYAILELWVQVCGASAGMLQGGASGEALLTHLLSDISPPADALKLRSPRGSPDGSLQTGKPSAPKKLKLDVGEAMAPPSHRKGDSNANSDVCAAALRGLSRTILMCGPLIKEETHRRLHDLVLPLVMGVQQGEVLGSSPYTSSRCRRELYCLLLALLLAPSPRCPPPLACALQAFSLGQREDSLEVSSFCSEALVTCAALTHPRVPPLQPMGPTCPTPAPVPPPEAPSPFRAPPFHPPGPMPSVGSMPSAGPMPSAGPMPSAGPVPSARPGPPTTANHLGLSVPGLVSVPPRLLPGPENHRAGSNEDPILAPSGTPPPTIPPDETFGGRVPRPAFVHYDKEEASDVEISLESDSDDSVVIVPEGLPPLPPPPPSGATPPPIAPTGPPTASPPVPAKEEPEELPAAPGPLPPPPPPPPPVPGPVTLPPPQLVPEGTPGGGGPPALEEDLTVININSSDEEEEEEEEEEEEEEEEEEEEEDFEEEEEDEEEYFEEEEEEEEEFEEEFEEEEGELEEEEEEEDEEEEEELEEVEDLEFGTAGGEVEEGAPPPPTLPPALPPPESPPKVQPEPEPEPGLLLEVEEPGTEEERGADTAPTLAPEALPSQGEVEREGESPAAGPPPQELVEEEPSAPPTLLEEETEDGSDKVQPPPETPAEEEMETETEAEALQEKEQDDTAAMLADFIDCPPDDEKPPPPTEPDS
# Sequence of UniProt Q93096 (Q93096 whole entry, looked up): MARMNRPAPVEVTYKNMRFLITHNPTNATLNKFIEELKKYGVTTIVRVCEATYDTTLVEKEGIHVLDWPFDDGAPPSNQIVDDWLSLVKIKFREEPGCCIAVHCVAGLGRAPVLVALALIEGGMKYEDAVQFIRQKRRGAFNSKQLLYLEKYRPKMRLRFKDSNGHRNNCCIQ
# Sequence of UniProt O43164 (O43164 whole entry, looked up): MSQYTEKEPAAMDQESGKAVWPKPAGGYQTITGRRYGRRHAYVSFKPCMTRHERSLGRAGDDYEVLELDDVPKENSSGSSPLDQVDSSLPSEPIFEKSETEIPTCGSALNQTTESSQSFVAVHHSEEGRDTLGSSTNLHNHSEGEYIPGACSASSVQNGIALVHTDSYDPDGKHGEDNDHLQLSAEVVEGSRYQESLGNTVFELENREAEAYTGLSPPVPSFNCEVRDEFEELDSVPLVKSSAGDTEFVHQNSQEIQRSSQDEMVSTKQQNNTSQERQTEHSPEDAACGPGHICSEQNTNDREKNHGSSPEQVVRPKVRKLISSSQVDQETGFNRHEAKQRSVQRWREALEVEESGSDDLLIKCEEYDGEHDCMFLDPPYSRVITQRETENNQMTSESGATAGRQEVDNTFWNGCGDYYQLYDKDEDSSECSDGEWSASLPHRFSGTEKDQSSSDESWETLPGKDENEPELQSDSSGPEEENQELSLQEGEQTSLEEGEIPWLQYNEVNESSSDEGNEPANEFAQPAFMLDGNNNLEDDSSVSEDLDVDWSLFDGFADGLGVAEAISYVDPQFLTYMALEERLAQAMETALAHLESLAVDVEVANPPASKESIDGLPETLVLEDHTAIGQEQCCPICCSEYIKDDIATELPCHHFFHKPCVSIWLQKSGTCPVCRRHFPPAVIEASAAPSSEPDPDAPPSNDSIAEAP
# Sequence of UniProt P05423 (P05423 whole entry, looked up): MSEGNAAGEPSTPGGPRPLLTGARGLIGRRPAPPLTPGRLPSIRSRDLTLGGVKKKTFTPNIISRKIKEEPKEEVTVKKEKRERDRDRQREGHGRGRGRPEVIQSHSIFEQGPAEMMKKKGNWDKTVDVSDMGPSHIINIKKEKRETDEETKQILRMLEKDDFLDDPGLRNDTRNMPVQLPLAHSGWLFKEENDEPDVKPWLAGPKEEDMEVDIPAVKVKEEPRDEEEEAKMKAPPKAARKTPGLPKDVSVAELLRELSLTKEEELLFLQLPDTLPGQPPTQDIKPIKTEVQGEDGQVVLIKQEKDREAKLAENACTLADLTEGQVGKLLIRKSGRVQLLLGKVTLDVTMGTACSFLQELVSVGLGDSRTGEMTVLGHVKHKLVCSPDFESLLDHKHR
# Sequence of UniProt Q8N8N7 (Q8N8N7 whole entry, looked up): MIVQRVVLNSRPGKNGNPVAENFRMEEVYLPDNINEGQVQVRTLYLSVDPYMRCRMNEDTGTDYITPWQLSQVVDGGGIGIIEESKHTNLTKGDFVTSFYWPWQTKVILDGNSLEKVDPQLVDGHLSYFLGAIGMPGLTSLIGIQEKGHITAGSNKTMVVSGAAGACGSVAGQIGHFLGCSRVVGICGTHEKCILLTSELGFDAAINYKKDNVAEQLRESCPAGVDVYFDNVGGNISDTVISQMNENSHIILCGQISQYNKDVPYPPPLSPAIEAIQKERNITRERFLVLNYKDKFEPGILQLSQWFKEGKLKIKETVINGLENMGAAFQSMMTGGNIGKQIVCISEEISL
# Sequence of UniProt Q9UNM6 (Q9UNM6 whole entry, looked up): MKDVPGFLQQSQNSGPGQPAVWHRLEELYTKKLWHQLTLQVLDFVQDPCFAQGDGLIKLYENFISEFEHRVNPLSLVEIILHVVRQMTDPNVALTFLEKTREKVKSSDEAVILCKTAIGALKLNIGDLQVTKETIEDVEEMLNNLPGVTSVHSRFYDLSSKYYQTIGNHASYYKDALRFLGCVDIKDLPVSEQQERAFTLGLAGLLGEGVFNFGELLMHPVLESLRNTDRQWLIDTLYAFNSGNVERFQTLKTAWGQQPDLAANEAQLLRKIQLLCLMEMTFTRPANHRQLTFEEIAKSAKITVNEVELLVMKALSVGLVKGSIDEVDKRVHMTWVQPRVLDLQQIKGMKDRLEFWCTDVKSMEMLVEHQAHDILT
# Sequence of UniProt P0CAP2 (P0CAP2 whole entry, looked up): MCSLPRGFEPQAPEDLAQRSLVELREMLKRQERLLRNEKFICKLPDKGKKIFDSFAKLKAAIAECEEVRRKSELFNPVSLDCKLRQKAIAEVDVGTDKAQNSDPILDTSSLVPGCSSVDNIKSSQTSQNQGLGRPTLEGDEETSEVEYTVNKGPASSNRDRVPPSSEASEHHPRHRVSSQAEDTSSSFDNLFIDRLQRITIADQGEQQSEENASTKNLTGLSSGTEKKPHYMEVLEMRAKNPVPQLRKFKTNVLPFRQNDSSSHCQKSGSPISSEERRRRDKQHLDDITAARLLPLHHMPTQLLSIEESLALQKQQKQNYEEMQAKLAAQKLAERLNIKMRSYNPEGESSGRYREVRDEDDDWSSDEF
# Sequence of UniProt P49585 (P49585 whole entry, looked up): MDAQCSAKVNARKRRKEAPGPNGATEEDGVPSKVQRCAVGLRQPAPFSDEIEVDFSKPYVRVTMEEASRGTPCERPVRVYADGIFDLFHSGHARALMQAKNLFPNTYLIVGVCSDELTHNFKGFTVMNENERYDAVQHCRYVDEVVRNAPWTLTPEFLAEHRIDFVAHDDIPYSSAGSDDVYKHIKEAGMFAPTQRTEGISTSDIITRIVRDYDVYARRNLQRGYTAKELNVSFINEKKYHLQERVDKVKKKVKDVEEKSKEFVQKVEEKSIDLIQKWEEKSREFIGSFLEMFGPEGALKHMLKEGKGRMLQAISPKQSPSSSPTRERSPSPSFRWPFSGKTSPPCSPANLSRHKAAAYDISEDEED
Target,log2 fold change (erlotinib),log2 fold change [1],log2 fold change [2],log2 fold change [3],log2 fold change [4],log2 fold change [5],log2 fold change [6],log2 fold change [7],log2 fold change [8],log2 fold change [9]
PHLDB1 isoform 2 (UniProt Q86UU1),-0.02,0.03,0.099,0.027,0.165,-0.093,0.008,-0.125,-0.048,0.025
PRPF4B (UniProt Q13523),0.002,0.044,-0.213,0.074,-0.046,-0.064,-0.14,-0.12,-0.103,-0.113
PTGFRN (UniProt Q9P2B2),0.019,-0.006,0.021,0,-0.034,0.01,0.015,-0.053,-0.027,0.11
PRKAR2B (UniProt P31323),-0.017,0.066,-0.082,0.16,-0.004,0.012,-0.058,-0.083,-0.449 (active),-0.636 (active)
PELP1 (UniProt Q8IZL8),0.082,0.044,-0.035,0.008,-0.032,-0.008,0.007,-0.053,-0.041,0.08
PBX2 (UniProt P40425),0.111,0.076,0.055,0.007,0.009,-0.039,0.091,-0.098,-0.036,-0.269
POLR3D (UniProt P05423),0.068,-0.665 (active),-0.087,-0.031,-0.733 (active),-0.022,0.076,-0.004,-0.005,0.372
POLA1 (UniProt P09884),0.03,0.038,0.042,-0.023,-0.032,0,-0.013,0.021,0.006,-0.022
PCYT1A (UniProt P49585),-0.014,0.125,-0.03,-0.001,0.019,0.054,-0.09,-0.033,-0.043,-0.009
QRICH1 (UniProt Q2TAL8),0.066,0.361,-0.023,0,0.282,0.059,-0.053,-0.007,0.014,-0.076
PSMC5 (UniProt P62195),-0.116,-0.044,-0.029,0.021,-0.022,-0.03,-0.007,0.019,0.021,-0.032
PNPLA2 (UniProt Q96AD5),0.017,0.052,0.007,-0.021,0.045,0.063,-0.015,-0.027,0.101,-0.034
PRKACA (UniProt P17612),0.013,0.033,-0.054,-0.016,-0.034,0.042,0.087,-0.025,-0.142,0.047
POLR2M (UniProt P0CAP2),-0.042,-0.033,-0.054,0.004,0.05,0.055,0.041,-0.009,0.017,-0.024
PTGES3 (UniProt Q15185),0.005,0.095,0.079,-0.05,0.019,0.007,0.043,-0.014,-0.014,-0.049
PRG4 (UniProt Q92954),0.002,-0.109,0.011,-0.085,0.15,0.024,-0.139,-0.171,-0.143,0.031
PRUNE1 (UniProt Q86TP1),0.002,0.063,0.062,0.03,-0.034,-0.016,0.051,0.045,-0.079,-0.005
PTGR2 (UniProt Q8N8N7),-0.015,-0.027,0.016,-0.023,0.365,-0.01,0.062,0.056,-0.023,0.131
POLA2 (UniProt Q14181),0.042,0.086,0.021,-0.033,0.048,0.048,-0.044,-0.013,-0.063,-0.004
PTPN12 (UniProt Q05209),0.005,-0.007,-0.011,0.004,0.022,0.101,-0.021,-0.036,-0.039,-0.05
PTP4A1 (UniProt Q93096),0.053,0.083,0.134,0.037,-0.042,0.038,0.062,0.027,-0.096,-0.127
PJA2 (UniProt O43164),-0.006,-0.047,-0.049,0.018,0.003,0.071,-0.061,-0.112,-0.024,-0.009
PHF5A (UniProt Q7RTV0),0.008,-0.005,0.03,-0.034,-0.049,0.017,-0.03,-0.05,-0.02,0.022
PIGH (UniProt Q14442),-0.036,0.068,0.049,0.027,0.042,-0.03,-0.065,-0.054,-0.005,0.009
PSMD8 (UniProt P48556),-0.045,-0.096,-0.046,0.023,-0.027,-0.031,0.036,0.039,0.055,-0.031
PMPCA (UniProt Q10713),-0.014,0.005,0.064,0.016,0.03,-0.014,0.07,0.065,-0.026,0.011
PLBD2 (UniProt Q8NHP8),-0.022,-0.048,0.026,0.01,0.009,0.037,0.01,-0.02,-0.018,0.018
PDLIM7 (UniProt Q9NR12),0.013,0.039,0.1,-0.037,-0.01,0.002,0.073,0.016,-0.01,0.133
PSMD13 (UniProt Q9UNM6),-0.091,-0.026,-0.076,0.002,-0.02,0.013,-0.002,0.044,-0.008,-0.069
POLR3K (UniProt Q9Y2Y1),-0.082,0.005,-0.005,0.007,-0.057,-0.038,-0.235 (active),-0.056,-0.006,0.031
